Bioassay records (PubChem BioAssay)
Compounds with a hit are over-represented: about 5.7% of the library has one in this group of screens.
ssDAF-12 act – S. stercoralis DAF-12 activation, primary screen | 370,000 compounds, 1% hits | HEK293 ssDAF-12/GRIP1 lit1-tk-luc reporter, luminescence; % of 3 µM dafachronic acid response | activation, % at 6.8 µM | AID 652126;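 active = activation above the mean over all tested compounds plus 3 SD, cut at about 0.9% in these data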;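 note: 0% = DMSO-only wells and 100% = 3 µM delta7-dafachronic acid wells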
DAX1 inh-1 – DAX1 (NR0B1) inhibition, primary screen; HEK293T StAR-luciferase reporter, SF-1/DAX-1 repression relief; inhibition, % at 6.8 µM; 370,000 compounds, 1.1% hits; AID 652010;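 active = inhibition above the mean over all tested compounds plus 3 SD, cut at about 3.6% in these data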;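 note: 0% = DAX-1 cells with DMSO and 100% = cells lacking DAX-1 with DMSO; higher inhibition means more luminescence from relief of DAX-1 repression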
DAX1 inh-2 – inhibits human nuclear receptor DAX1; P51843; HEK293 Gal4-DAX1 luciferase reporter, luminescence; inhibition, % at 6.75 µM; 340,000 compounds, 0.99% hits; AID 504766;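 active = inhibition above the mean over all tested compounds plus 3 SD, cut at about 4.2% in these data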;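 note: 0% = DAX1-transfected cells with DMSO and 100% = empty-vector control cells with DMSO; inhibition shows as a rise in luminescence from relieved DAX1 repression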
hgDAF-12 ag – activates the H. glycines DAF-12 receptor ligand-binding domain; HEK293 GAL4-hgDAF12 UAS-luciferase reporter, agonist luminescence; normalized to butyrate control; activation, % at 6.8 µM; 370,000 compounds, 1.8% hits;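 active = activation above a cutoff set at the mean of all screened compounds plus 3 SD, cut at about 10% in these data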;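 note: 0% = DMSO wells and 100% = sodium butyrate wells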
AHR activator – activates the human aryl hydrocarbon receptor; P35869; AHR-responsive luciferase reporter cells, luminescence; activation, % at 5 µM; 320,000 compounds, 2.5% hits; in the data active = activation above about 47%;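 note: 0% = vehicle wells and 100% = reference agonist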
Target sequence (P35869 whole entry, looked up): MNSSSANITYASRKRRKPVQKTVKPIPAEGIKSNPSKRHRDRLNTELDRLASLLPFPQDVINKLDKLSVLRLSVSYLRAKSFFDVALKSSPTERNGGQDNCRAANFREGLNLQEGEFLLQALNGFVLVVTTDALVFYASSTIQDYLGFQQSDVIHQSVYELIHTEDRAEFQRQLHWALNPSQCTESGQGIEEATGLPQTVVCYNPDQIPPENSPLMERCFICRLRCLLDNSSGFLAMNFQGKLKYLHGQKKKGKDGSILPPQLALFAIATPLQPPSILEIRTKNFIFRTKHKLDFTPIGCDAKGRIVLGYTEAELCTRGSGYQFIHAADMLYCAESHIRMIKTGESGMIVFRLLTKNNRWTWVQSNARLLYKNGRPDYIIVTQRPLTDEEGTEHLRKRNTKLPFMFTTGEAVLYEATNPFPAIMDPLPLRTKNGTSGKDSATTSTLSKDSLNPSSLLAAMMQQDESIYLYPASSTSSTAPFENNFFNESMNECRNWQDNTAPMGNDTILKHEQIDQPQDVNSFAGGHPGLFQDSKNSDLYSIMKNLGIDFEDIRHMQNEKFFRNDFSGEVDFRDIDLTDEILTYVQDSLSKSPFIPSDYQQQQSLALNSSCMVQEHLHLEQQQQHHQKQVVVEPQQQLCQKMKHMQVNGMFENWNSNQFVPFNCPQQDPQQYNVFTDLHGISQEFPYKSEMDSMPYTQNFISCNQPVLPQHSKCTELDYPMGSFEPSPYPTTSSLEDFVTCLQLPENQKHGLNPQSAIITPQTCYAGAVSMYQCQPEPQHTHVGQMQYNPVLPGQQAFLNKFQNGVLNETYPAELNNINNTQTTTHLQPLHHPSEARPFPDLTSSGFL
hcDAF12 agonist – activates DAF-12 receptor from parasite H. contortus; 370,000 compounds, 1.4% hits; activation, % at 6.8 µM; HEK293 hcDAF-12 lit1-tk-luc reporter, luminescence; 0% DMSO, 100% Δ7-dafachronic acid;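 active = activation above the mean of all tested compounds plus 3 SD, cut at about 5.5% in these data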;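 note: 100% = response to 3 µM Δ7-dafachronic acid high control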
Starred values were filed as active, the others as inactive; . = no result given.

SMILES	ssDAF-12 act	DAX1 inh-1	DAX1 inh-2	hgDAF-12 ag	AHR activator	hcDAF12 agonist
CN(C)c1ccc(NC(=O)CN2CCc3ccccc3C2)cc1	0	1	0	5	15	5.7*
COc1cc(/C=C(\C#N)c2nc3ccc(C)cc3[nH]2)c([N+](=O)[O-])cc1OC	-1	-2	-1	0	66*	0
COCC(=O)Nc1ccccc1-c1ccccc1	-1	1	1	11*	0	-2
N/C(Cc1ccc(Cl)cc1Cl)=N\OC(=O)c1ccccc1F	-1	0	0	4	7	6.0*
O=S(=O)(NNc1cccc(Cl)n1)c1ccc(Cl)cc1	-1	0	0	2	.	1
COC(=O)c1c(NC(C)=O)sc(C(=O)Nc2ccccc2)c1C	-2	2	1	7	1	0
O=C(O)c1ccccc1C(=O)c1ccc(Sc2ccc(Cl)cc2)c([N+](=O)[O-])c1	-1	0	8.1*	0	-2	1
CN1C(=O)C(O)(CC(=O)c2ccccc2O)c2cc(Br)ccc21 (configuration not stated)	0	-1	4.4*	-1	19	3
N#Cc1ccc(-c2nc3c4ccccc4ccn3c2Cc2cccc(Cl)c2)cc1	-1	0	.	11*	.	3
CC(=O)Nc1cccc(NC(=O)CSc2ncc(C(=O)Nc3ccc(F)cc3)c(=O)n2C)c1	-1	-1	0	-2	66*	1
Fc1ccc(-c2nnc(-c3ccc(F)cc3)o2)cc1	-1	0	2	0	.	2
O=C(NCCc1ccccc1)c1ccc2nccnc2c1	0	4.2*	-1	11*	-5	5
Cc1ccc(C(=O)NCC(=O)N2CCN(c3cccc(Cl)c3)CC2)s1	-1	0	-1	0	4	-2
Cc1ccc(O)c(NC(=S)NC(=O)/C=C/c2ccco2)c1	0	-1	0	12*	22	4
NC(=O)N/N=C\c1cc(Br)ccc1O	-2	-1	-1	-4	28	1
Cc1nc(Nc2cccc(F)c2)c2oc3ccccc3c2n1	-1	-1	0	2	49*	4
N#Cc1ccccc1CSc1nc2ccc(NC(=O)c3ccccc3C(=O)O)cc2s1	-1	0	0	9	50*	5
Cc1ccc(S(=O)(=O)/C(C#N)=C/c2c[nH]c3ccccc23)cc1	0	1	-1	3	25	5
c1ccc(COc2ccc(OCCN3CCCCC3)cc2)cc1	-1	0	-1	-1	-3	6.0*
CC(C)NC(=O)N(C)C[C@H]1Oc2ccc(NS(=O)(=O)c3ccccc3)cc2C(=O)N([C@H](C)CO)C[C@H]1C	-1	0	-1	3	0	-1
COc1cccc(-c2cc3c(-n4cccc4)ncnc3o2)c1	0	-1	0	8	56*	5
CC1(c2ccccc2)NC(=O)N(CC(=O)Nc2ccccc2C(=O)N2CCCCC2)C1=O (configuration not stated)	-1	-2	0	-1	-2	0
COc1cc(O)sc1C=Nc1ccc(Cl)cc1Cl	1.1*	1	2	-1	42	0
O=C(COc1ccc(Br)cc1Br)NC(=O)NC1CCCC1	0	4.0*	4	7	0	5
COCCCNC(=O)C[C@H]1C[C@@]2(C(=O)OC)C(=C[C@H](COCc3ccccc3)O[C@@H]2C)N(Cc2cccc3ccccc23)C1=O	-1	-1	.	-4	.	-2
SMILES	ssDAF-12 act	DAX1 inh-1	DAX1 inh-2	hgDAF-12 ag	AHR activator	hcDAF12 agonist
CC(=O)c1cccc(NC(=O)COC(=O)CCc2ccc(S(=O)(=O)N3CCOCC3)cc2)c1	-1	-1	4.3*	1	-1	0
COc1ccc(-c2csc(Nc3ccc(C)cn3)n2)cc1	-1	1	1	12*	14	1
C=CCN1[C@@H](C)[C@@H](c2ccccc2)Oc2c(Cl)cccc2S1(=O)=O	-1	-1	.	3	.	0
CCOC(=O)c1ccc(NC(=O)CSc2nnc(Cc3cccs3)n2C)cc1	-1	0	0	-1	1	-1
O=C(Cc1cn2ccsc2n1)NCc1ccccc1	0	0	0	3	-2	6.0*
Clc1ccc(-c2nnc(-c3ccccc3)c(-c3c[nH]c4ccccc34)n2)cc1	1	1	0	0	51*	5
COc1cccc(CNC(=O)[C@H]2CCCN2C(=O)[C@H]2CCCN2C(=O)c2ccc(Cl)cc2)c1	0	0	.	-1	.	-1
COc1ccc2nc(N(CCN(C)C)C(=O)c3ccc4ccccc4c3)sc2c1	-1	0	0	1	5	2
CCOc1ccc(C(=O)Nc2ccc(Cl)cn2)cc1Cl	0	3	2	13*	-3	1
COc1ccccc1NC(=O)c1c([N+](=O)[O-])cnn1C	-1	1	1	0	61*	1
CCC(c1nc2ccccc2[nH]1)n1c(-c2cnccn2)nc2ccccc21 (configuration not stated)	1	-1	.	-1	.	-2
Cn1c(=O)c(C(=O)NCCc2ccccc2)c(O)c2ccccc21	1.7*	-1	-1	1	72*	6.3*
N#Cc1ccc(-c2nc3c4ccccc4ccn3c2Cc2ccsc2)cc1	1.5*	0	.	3	.	3
C=C(C)c1cccc(C(C)(C)NC(=O)Nc2nncs2)c1	-1	0	4.8*	-2	10	-2
O=C(NC(Cc1c[nH]c2ccccc12)C(=O)O)/C(=C/c1ccc(F)cc1)NC(=O)c1ccccc1 (configuration not stated)	0.9*	0	2	2	8	5
O=C(CCS(=O)(=O)c1ccccc1)N(CCCN1CCOCC1)c1nc2c(F)cccc2s1	-1	1	-1	2	6	1
Cc1ccc2nc(-c3ccc(SCC(=O)O)nc3)[nH]c2c1	0	1	-1	6	16	1
CCCCNCc1cc2ccccc2o1	-1	1	4.5*	-5	-1	1
Cc1cccc(NC(=O)C(C)SCc2nc3sc(C)c(C)c3c(=O)[nH]2)n1 (configuration not stated)	-1	0	0	-4	7	-1
COc1ccc(Cc2nc(-c3cccs3)no2)cc1	-1	1	0	11*	10	0
Cc1ccccc1NC(=O)NC1(C(=O)N2CCOCC2)CCCCC1	-1	0	0	-2	-1	0
C[C@H](CO)N1C[C@H](C)[C@H](CN(C)C(=O)c2ccccc2)OCc2cnnn2CCCC1=O	-2	1	1	0	.	1
